# Values joined by “and” are separate entries in the source; they are usually repeats but may differ in a detail not shown here. Equal entries are not always repeated. Inconclusive results are not listed. The source holds several records for some structures; these can differ, active in one and inactive in another. Active and inactive are the calls of the source. Rule for the calls, unless noted: active = hit-call score of the fitted dose curve at least 0.9, where 1 is the maximum; inconclusive = response in the unintended direction; inactive = score below 0.9.
# Molecular target: Cellular tumor antigen p53 (Homo sapiens) (UniProt P04637)
# Sequence (P04637 whole entry, looked up): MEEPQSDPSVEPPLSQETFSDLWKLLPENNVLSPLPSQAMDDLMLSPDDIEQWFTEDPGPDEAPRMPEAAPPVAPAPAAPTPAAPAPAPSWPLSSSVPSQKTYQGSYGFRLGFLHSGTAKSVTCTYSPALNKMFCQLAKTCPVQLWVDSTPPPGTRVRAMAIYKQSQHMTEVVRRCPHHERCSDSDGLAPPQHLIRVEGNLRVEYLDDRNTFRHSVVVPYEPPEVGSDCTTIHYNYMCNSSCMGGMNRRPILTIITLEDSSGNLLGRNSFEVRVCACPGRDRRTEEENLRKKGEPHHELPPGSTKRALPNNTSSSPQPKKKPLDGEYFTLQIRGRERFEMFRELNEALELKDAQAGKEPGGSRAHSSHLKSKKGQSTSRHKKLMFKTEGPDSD
# Experiment: TOX21_p53_BLA_p4_ratio: Tox21 HCT-116 p53 Agonism Beta-lactamase Assay, Ratio, Phase 4 (AID 2283601)
# Method in brief: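 HCT-116 p53 beta-lactamase reporter cells (4000/well) preincubated 5 h, then compound (217-fold dilution of DMSO stock) for 16 h at 37C. CCF4-AM substrate added 2 h at room temperature; 460/530 nm emission ratio fitted upward versus DMSO.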
row,Compound,outcome
1,CCCCCc1ccc(Cl)cc1,inactive
2,O=c1n(CCO)c(=O)n(CCO)c(=O)n1CCO,inactive
3,COCCOCCOCCOCCOC,inactive
4,O=c1[nH]c(=O)c2[nH]c(=O)[nH]c2[nH]1,inactive
5,CCC(Cc1ccccc1)(C(=O)c1ccc(N2CCOCC2)cc1)N(C)C (stereo not drawn),inactive
6,COC(=O)c1sccc1S(N)(=O)=O,inactive
7,C=C(C)[C@H]1CC=C(C)CC1,inactive
8,CC(=O)[C@H]1[C@H](C#N)C[C@H]2[C@@H]3CC=C4C[C@@H](O)CC[C@]4(C)[C@H]3CC[C@@]21C,inactive
9,c1ccc(CCCc2ccncc2)cc1,inactive
10,CNC(=S)NN,inactive
11,COC(=O)c1c(C)cc(O)c(C)c1O,inactive
12,N#CCc1ccc(Cl)cc1Cl,inactive
13,O=C(O)c1cc(Cl)cc([N+](=O)[O-])c1Cl,inactive

# Tested on: Thyroperoxidase (TPO), gene 54314
# Experiment: CCTE_Simmons_AUR_rTPO: CCTE's Amplex UltraRed Assay for Thyroperoxidase (TPO) Inhibition, Simmons Lab (AID 2283662);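 for AC50: potency for loss of signal meaning inhibition of peroxidase activity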
# Method in brief: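 Rat thyroid microsomes (5 ug protein) with 25 uM Amplex UltraRed and 300 uM H2O2 in 200 mM phosphate buffer, 30 min at 37C in dark; fluorescence 544/590 nm. Eight concentrations, 5 nM–87.5 uM final, 0.5% DMSO, triplicate biological replicates.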
Compound,AC50,outcome
CCCCCCCC[N+](C)(CCCCCCCC)CCCCCCCC,23.7 µM (active),
CC(C)(C)c1ccc(N)cc1,0.106 µM (active),
O=S1(=O)OC(c2ccc(O)cc2)(c2ccc(O)cc2)c2ccccc21,24.9 µM (active) and 22.2 µM (active),
CC(C)(C)c1ccc(-c2ccc(C(C)(C)C)cc2)cc1,,inactive
CNC(=S)NN,22.5 µM (active),
CC/C=C\C/C=C\C/C=C\CCCCCCCC(=O)O,28.7 µM (active),
COC(=O)c1c(C)cc(O)c(C)c1O,11.6 µM (active),

# Tested on: not listed separately
# Experiment: CCTE_Simmons_CellTiterGLO_HEK293T: Viability Assessment in CCTE's Assays for Thyroperoxidase (TPO) Inhibition, Simmons Lab (AID 2283665);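 for AC50: cells exposed to compound for 24 h before readout; actives reduce ATP signal below DMSO vehicle meaning cytotoxicity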
# Method in brief: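 HEK293T cells in DMEM with 1% FBS, dosed 24 h at 37C with 8 concentrations, 5 nM–87.5 uM final, 0.5% DMSO. ATP measured by CellTiter Glo luminescence; loss of signal vs DMSO, three biological replicates.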
Compound,AC50,outcome
CCCCCCCC[N+](C)(CCCCCCCC)CCCCCCCC,7.14 µM (active),
CC(C)(C)c1ccc(N)cc1,,inactive
O=S1(=O)OC(c2ccc(O)cc2)(c2ccc(O)cc2)c2ccccc21,72 µM (active),inactive
CNC(=S)NN,,inactive
CC/C=C\C/C=C\C/C=C\CCCCCCCC(=O)O,,inactive

# Read-out: not listed separately
# Experiment: CEETOX_H295R_MTT_cell_viability: Viability Assessment in the CeeTox HT-H295R MTT Assay (AID 2283718; active = hit-call score of the fitted dose curve at least 0.9, where 1 is the maximum; inactive = score below 0.9)
# Method in brief: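 Human H295R adrenal cells, prestimulated 48 h with 10 uM forskolin, were exposed 48 h to chemicals in 0.1% DMSO. Viability was measured in the same wells by MTT (0.5 mg/ml, 4 h, 37 C), absorbance 570/650 nm, as percent of controls.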
row,Compound,outcome
1,C1=CCCC1,inactive
2,Oc1ccc(Cl)cc1Cc1cc(Cl)ccc1O,inactive
3,CCCCNc1ccc(NCCCC)c2c1C(=O)c1ccccc1C2=O,inactive
4,COc1ccc2nc(N)sc2c1,inactive
5,C=COCCCC,inactive
6,COC(=O)c1c(C)cc(O)c(C)c1O,inactive
7,S=C(NC1CCCCC1)NC1CCCCC1,inactive
8,CO[Si](CCC1CCC2OC2C1)(OC)OC (stereo not drawn),inactive

# Molecular target: Luciferin 4-monooxygenase (Photinus pyralis) (UniProt P08659)
# Sequence (P08659 whole entry, looked up): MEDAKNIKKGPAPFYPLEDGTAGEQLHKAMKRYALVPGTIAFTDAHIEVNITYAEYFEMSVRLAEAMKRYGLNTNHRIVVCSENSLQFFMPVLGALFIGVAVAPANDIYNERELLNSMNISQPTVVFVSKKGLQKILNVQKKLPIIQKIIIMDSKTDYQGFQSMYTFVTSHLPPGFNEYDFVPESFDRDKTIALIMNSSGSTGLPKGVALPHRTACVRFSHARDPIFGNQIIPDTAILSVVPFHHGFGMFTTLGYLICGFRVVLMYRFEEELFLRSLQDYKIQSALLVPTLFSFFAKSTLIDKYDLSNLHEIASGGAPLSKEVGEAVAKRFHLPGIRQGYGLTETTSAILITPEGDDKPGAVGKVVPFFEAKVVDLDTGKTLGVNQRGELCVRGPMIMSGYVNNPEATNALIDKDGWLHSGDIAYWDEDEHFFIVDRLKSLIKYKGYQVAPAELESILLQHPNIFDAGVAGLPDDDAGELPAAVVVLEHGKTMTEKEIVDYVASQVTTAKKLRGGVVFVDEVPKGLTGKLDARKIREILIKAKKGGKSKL
# Experiment: CCTE_Simmons_QuantiLum_inhib_2: CCTE's Firefly Luciferase Inhibition Assay, Simmons Lab (AID 2283767);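 for AC50: potency for inhibitors that lower luciferase luminescence relative to DMSO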
# Method in brief: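 Cell-free recombinant firefly luciferase (5 ng/well) in 200mM potassium phosphate with 1 mg/ml BSA, 30 min at 37C with 8 concentrations from 5 nM to 87.5 uM [final], 0.5% DMSO. Luminescence read after D-luciferin (150uM)/dATP (147uM) reagent injection, pH 7.8; triplicates.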
Compound,AC50,outcome
CCCCCCCC[N+](C)(CCCCCCCC)CCCCCCCC,86 µM (active),
CC(C)(C)c1ccc(N)cc1,,inactive
O=S1(=O)OC(c2ccc(O)cc2)(c2ccc(O)cc2)c2ccccc21,36.6 µM (active) and 21.5 µM (active),
CC(C)(C)c1ccc(-c2ccc(C(C)(C)C)cc2)cc1,,inactive
CNC(=S)NN,,inactive
CC/C=C\C/C=C\C/C=C\CCCCCCCC(=O)O,,inactive
COC(=O)c1c(C)cc(O)c(C)c1O,,inactive

# Tested on: not listed separately
# Experiment: ACEA_AR_agonist_AUC_viability: ACEA Biosciences xCELLigence Real-Time Cell Analysis on Androgen Receptor Agonism for Viability (AID 2283775);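 for AC50: viability read 80 hours after compound addition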
# Method in brief: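 Real-time impedance tracking of 22Rv1 growth, readings every 5 min for 5 h then hourly; area-under-curve viability endpoint at 80 hours, relative to DMSO. Compounds at eight concentrations, 1:4 steps, top 100 uM, n = 2.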
Compound,AC50,outcome
CCCCCCCC[N+](C)(CCCCCCCC)CCCCCCCC,1.03 µM (active),
CCCCCCCOC(=O)CCC,,inactive
CCCc1ccc(OC)cc1,,inactive
O=C(C(Cl)Cl)N1CCOC12CCCCC2,9.81 µM (active),
O=C(c1ccccc1)C1CCC1,,inactive
OC1CCCC1,,inactive
CC1=CC[C@H]2C[C@@H]1C2(C)C,,inactive
CCCCCCCC/C=C\CCCCCCCC(=O)OCCO,,inactive
Oc1ccc(Cl)cc1Cc1cc(Cl)ccc1O,11.5 µM (active),
CC(C)(C)c1ccc(-c2ccc(C(C)(C)C)cc2)cc1,,inactive
CNC(=S)NN,,inactive
O=c1cc(-c2ccccc2)oc2ccccc12,,inactive
CC/C=C\C/C=C\C/C=C\CCCCCCCC(=O)O,,inactive
O=C(O)CCCC[C@@H]1SC[C@@H]2NC(=O)N[C@@H]21,,inactive

# Tested on: not listed separately
# Experiment: ACEA_AR_antagonist_AUC_viability: ACEA Biosciences xCELLigence Real-Time Cell Analysis on Androgen Receptor Antagonism for Viability (AID 2283776);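 note: hits lower the growth signal relative to DMSO meaning cytotoxicity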
# Method in brief: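 22Rv1 human prostate cancer cells were seeded on electrode plates, monitored overnight, then exposed to eight 1:4 dilutions from 100 uM final. Impedance-based growth kinetics at 80 h gave an AUC viability endpoint normalized to DMSO.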
Compound,AC50,outcome
CCCCCCCC[N+](C)(CCCCCCCC)CCCCCCCC,0.925 µM (active),
CCCCCCCOC(=O)CCC,,inactive
CCCCCc1ccc(Cl)cc1,,inactive
CCCc1ccc(OC)cc1,,inactive
O=C(C(Cl)Cl)N1CCOC12CCCCC2,11 µM (active),
O=C(c1ccccc1)C1CCC1,0.391 µM (active),
OC1CCCC1,0.475 µM (active),
CC(C)c1ccc2cc(C(C)C)ccc2c1,,inactive
CC1=CC[C@H]2C[C@@H]1C2(C)C,,inactive
CC(C)(C)c1ccc(N)cc1,,inactive
CC(=O)[C@H]1[C@H](C#N)C[C@H]2[C@@H]3CC=C4C[C@@H](O)CC[C@]4(C)[C@H]3CC[C@@]21C,,inactive
Oc1ccc(Cl)cc1Cc1cc(Cl)ccc1O,8.53 µM (active),
CC(C)(C)c1ccc(-c2ccc(C(C)(C)C)cc2)cc1,,inactive
CNC(=S)NN,,inactive
O=c1cc(-c2ccccc2)oc2ccccc12,,inactive
CC/C=C\C/C=C\C/C=C\CCCCCCCC(=O)O,,inactive
COC(=O)c1c(C)cc(O)c(C)c1O,4.23 µM (active),
O=C(O)CCCC[C@@H]1SC[C@@H]2NC(=O)N[C@@H]21,,inactive

# Reference: PubChem BioAssay (EPA / NIEHS)
